3 molecules from PubChem BioAssay (EPA / NIEHS) can be followed below.

Read-out in assay [1]: Interleukin-1 alpha (IL1a), IL1A (gene 3552)
As to the kind of experiment: BSK_KF3CT_IL1a: BioMAP Diversity Plus: KF3CT Assay for Interleukin-1 alpha (IL1a) Biomarker Activity (AID 2283070). The settings on record: primary human keratinocytes with fibroblasts; actives raise or lower the signal. The procedure, abridged: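 Human keratinocyte plus foreskin fibroblast primary co-culture, sampled 24 h after chemical dosing. IL-1a measured by ELISA; responses fitted bidirectionally against DMSO baseline (negative control), so gain or loss of signal both count.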

Read-out in assay [2]: TIMP metallopeptidase inhibitor 2 (TIMP2), TIMP2 (gene 7077)
As to the kind of experiment: BSK_KF3CT_TIMP2: BioMAP Diversity Plus: KF3CT Assay for TIMP metallopeptidase inhibitor 2 (TIMP2) Biomarker Activity (AID 2283071). As to conditions: primary human keratinocytes with fibroblasts; actives raise or lower the signal. The procedure, abridged:
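Cells: human keratinocytes co-cultured with foreskin fibroblasts. Treat with chemical, 24 h. Measure TIMP-2 by ELISA; fit curves bidirectionally vs DMSO baseline.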

Read-out in assay [3]: C-C motif chemokine 2 (Homo sapiens) (UniProt P13500)
As to the kind of experiment: BSK_KF3CT_MCP1: BioMAP Diversity Plus: KF3CT Assay for Monocyte Chemoattractant Protein 1 (MCP1/CCL2) Biomarker Activity (AID 2283073). The settings on record: primary human keratinocytes with fibroblasts; actives raise or lower the signal. The procedure, abridged:
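ELISA read-out of MCP-1, 24 h post-dose, in primary human skin keratinocytes co-cultured with fibroblasts. Parallel SRB staining monitors cytotoxicity; changes fitted both directions relative to DMSO.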

Read-out in assay [4]: Matrix Metallopeptidase 9 (MMP9), MMP9 (gene 4318)
In words: BSK_KF3CT_MMP9: BioMAP Diversity Plus: KF3CT Assay for Matrix Metallopeptidase 9 (MMP9) Biomarker Activity (AID 2283074).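 For AC50: MMP9 protein level quantified by ELISA in the co-culture.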 As to conditions: primary human keratinocytes with fibroblasts; actives raise or lower the signal. In outline:
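Keratinocyte plus foreskin fibroblast human primary skin co-culture was dosed with chemical and MMP-9 was quantified by ELISA 24 h later. Bidirectional curve fitting used DMSO as negative control and activity baseline.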

Read-out in assay [5]: urokinase plasminogen activator (uPA), PLAU (gene 5328)
In words: BSK_KF3CT_uPA: BioMAP Diversity Plus: KF3CT Assay for urokinase plasminogen activator (uPA) Biomarker Activity (AID 2283075). As to conditions: primary human keratinocytes with fibroblasts; actives raise or lower the signal. The procedure, abridged:
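Human keratinocyte plus foreskin fibroblast primary co-culture exposed to chemical for 24 h. uPA levels were quantified by ELISA, and activity was fitted bidirectionally against a DMSO negative-control baseline.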

Read-out in assay [6]: CD40, CD40 (gene 958)
As to the kind of experiment: BSK_LPS_CD40: BioMAP Diversity Plus: LPS Assay for CD40 Biomarker Activity (AID 2283076). As to conditions: primary human HUVEC with PBMC; actives raise or lower the signal. The procedure, abridged:
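In the LPS system of human endothelial cells with peripheral blood mononuclear cells, CD40 levels were read by ELISA 24 h post-treatment. Signal changes in either direction were fitted against the DMSO baseline, with parallel SRB protein staining.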

Read-out in assay [7]: E-selectin (Homo sapiens) (UniProt P16581)
As to the kind of experiment: BSK_LPS_Eselectin: BioMAP Diversity Plus: LPS Assay for Eselectin Biomarker Activity (AID 2283077). As to conditions: primary human HUVEC with PBMC; actives raise or lower the signal. In outline:
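E-selectin ELISA on LPS-stimulated endothelial cell/PBMC co-cultures, read 24 h post-treatment; gains and losses fitted against DMSO. Parallel SRB staining (0.1% SRB after 10% TCA fixation, 560 nm) flags overt cytotoxicity.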

Read-out in assay [8]: Interleukin-8 (IL8), CXCL8 (gene 3576)
In words: BSK_LPS_IL8: BioMAP Diversity Plus: LPS Assay for Interleukin-8 (IL8) Biomarker Activity (AID 2283078). The settings on record: primary human HUVEC with PBMC; actives raise or lower the signal. The procedure, abridged: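 ELISA read-out of IL-8 after 24 h chemical treatment of LPS-activated endothelial/PBMC human primary co-cultures. Changes either up or down relative to DMSO; overt cytotoxicity checked by sulforhodamine B staining in parallel wells.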

Assay [9] can be described thus: BSK_LPS_SRB: Viability Assessment in the BioMAP Diversity Plus: LPS Assay (AID 2283079).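 Note: total protein by sulforhodamine B absorbance as a cytotoxicity measure; measured one day after compound addition.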 The settings on record: primary human HUVEC with PBMC. In outline: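 SRB viability endpoint: cells fixed with 10% TCA, stained with 0.1% SRB, read at 560 nm, 24 h post-dose. HUVEC/PBMC co-culture; signal change in either direction scored relative to DMSO.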
Assay [10] in a line: BSK_LPS_PGE2: BioMAP Diversity Plus: LPS Assay for Prostaglandin E2 (PGE2) Biomarker Activity (AID 2283082).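 For AC50: secreted prostaglandin E2 measured by ELISA in LPS-stimulated co-culture.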 The settings on record: primary human HUVEC with PBMC; actives raise or lower the signal. In outline:
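LPS-activated HUVEC/PBMC co-culture; cmpd dosed, 24 h; PGE2 by ELISA; bidirectional fit vs DMSO; SRB (0.1%, TCA-fixed, 560 nm) in parallel plates for overt cytotox.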

Read-out in assay [11]: Macrophage colony-stimulating factor (MCSF), CSF1 (gene 1435)
As to the kind of experiment: BSK_LPS_MCSF: BioMAP Diversity Plus: LPS Assay for Macrophage colony-stimulating factor (MCSF) Biomarker Activity (AID 2283083). As to conditions: primary human HUVEC with PBMC; actives raise or lower the signal. In outline:
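Bidirectional fitting against DMSO was applied to M-CSF levels read by ELISA at 24 h post-dose. The system pairs human umbilical vein endothelium with peripheral blood mononuclear cells; parallel SRB staining tracked cytotoxicity.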

Read-out in assay [12]: Tissue Factor, F3 (gene 2152)
In words: BSK_LPS_TissueFactor: BioMAP Diversity Plus: LPS Assay for Tissue Factor Biomarker Activity (AID 2283084). As to conditions: primary human HUVEC with PBMC; actives raise or lower the signal. The procedure, abridged:
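Compound was added to an endothelial cell/PBMC co-culture, and after 24 h tissue factor (CD142) was read by ELISA. Gain or loss of signal was fitted against a DMSO baseline, and parallel SRB staining (560 nm) tracked overt cytotoxicity.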

Read-out in assay [13]: Tumor necrosis factor (Homo sapiens) (UniProt P01375)
As to the kind of experiment: BSK_LPS_TNFa: BioMAP Diversity Plus: LPS Assay for Tumour Necrosis Factor alpha (TNFa) Biomarker Activity (AID 2283085). As to conditions: primary human HUVEC with PBMC; actives raise or lower the signal. In outline:
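Read-out is ELISA of TNFa in primary human endothelial cell–PBMC co-cultures at 24 h after compound. Activity in either direction was fitted against DMSO.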

Read-out in assay [14]: Vascular cell adhesion molecule 1 (VCAM1), VCAM1 (gene 7412)
As to the kind of experiment: BSK_LPS_VCAM1: BioMAP Diversity Plus: LPS Assay for Vascular cell adhesion molecule 1 (VCAM1) Biomarker Activity (AID 2283086). As to conditions: primary human HUVEC with PBMC; actives raise or lower the signal. In outline:
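HUVEC + PBMC co-culture, LPS system; compound 24 h; VCAM-1 by ELISA; bidirectional fit vs DMSO control; parallel SRB (0.1%, TCA-fixed, 560 nm) for cytotoxicity.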

Read-out in another assay: CD38, CD38 (gene 952)
In words: BSK_SAg_CD38: BioMAP Diversity Plus: SAg Assay for CD38 Biomarker Activity (AID 2283087). The settings on record: primary human HUVEC with PBMC; actives raise or lower the signal. The procedure, abridged: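 Human HUVEC plus PBMC co-culture stimulated with superantigen; CD38 measured by ELISA 24 h after chemical dosing. Fluorescence read-out, bidirectional fit against DMSO; cytotoxicity tracked in parallel by SRB and Alamar Blue.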

Read-out in assay [15]: CD40, CD40 (gene 958)
In words: BSK_SAg_CD40: BioMAP Diversity Plus: SAg Assay for CD40 Biomarker Activity (AID 2283088). The settings on record: primary human HUVEC with PBMC; actives raise or lower the signal. The procedure, abridged: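 CD40 is measured by fluorescence ELISA in an endothelial/PBMC primary human co-culture at 24 h post-dose. Fitting is bidirectional, DMSO baseline. Parallel SRB staining (560 nm) flags cytotoxicity.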

Read-out in a further assay: CD69, CD69 (gene 969)
As to the kind of experiment: BSK_SAg_CD69: BioMAP Diversity Plus: SAg Assay for CD69 Biomarker Activity (AID 2283089). As to conditions: primary human HUVEC with PBMC; actives raise or lower the signal. The procedure, abridged:
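ELISA, fluorescence read-out: CD69 on human umbilical vein endothelial cell + PBMC co-culture, 24 h post-dosing. Gain or loss of signal fitted bidirectionally against DMSO baseline.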

Read-out in assay [16]: Monocyte Chemoattractant Protein-1 (MCP1), CCL2 (gene 6347)
As to the kind of experiment: BSK_LPS_MCP1: BioMAP Diversity Plus: LPS Assay for Monocyte Chemoattractant Protein-1 (MCP1) Biomarker Activity (AID 2283081). As to conditions: primary human HUVEC with PBMC; actives raise or lower the signal. In outline:
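Secreted MCP-1 read by ELISA at 24 h post-dosing in an LPS-activated co-culture of endothelial cells with peripheral blood mononuclear cells. Fits run in both directions, DMSO as baseline; parallel SRB staining tracks overt cytotoxicity.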

A structure can be active in one record and inactive in another. The source made the active and inactive calls. Rule for the calls: active = hit-call score of the fitted dose curve at least 0.9, where 1 is the maximum; inactive = score below 0.9.

Tumor necrosis factor (Homo sapiens), sequence (P01375 whole entry, looked up): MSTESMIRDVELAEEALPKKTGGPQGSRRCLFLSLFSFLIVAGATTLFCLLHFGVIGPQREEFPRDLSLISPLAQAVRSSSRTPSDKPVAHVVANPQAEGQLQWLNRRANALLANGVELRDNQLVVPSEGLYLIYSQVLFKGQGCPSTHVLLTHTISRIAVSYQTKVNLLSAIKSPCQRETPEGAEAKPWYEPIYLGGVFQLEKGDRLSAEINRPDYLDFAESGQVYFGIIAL
E-selectin (Homo sapiens), sequence (P16581 whole entry, looked up): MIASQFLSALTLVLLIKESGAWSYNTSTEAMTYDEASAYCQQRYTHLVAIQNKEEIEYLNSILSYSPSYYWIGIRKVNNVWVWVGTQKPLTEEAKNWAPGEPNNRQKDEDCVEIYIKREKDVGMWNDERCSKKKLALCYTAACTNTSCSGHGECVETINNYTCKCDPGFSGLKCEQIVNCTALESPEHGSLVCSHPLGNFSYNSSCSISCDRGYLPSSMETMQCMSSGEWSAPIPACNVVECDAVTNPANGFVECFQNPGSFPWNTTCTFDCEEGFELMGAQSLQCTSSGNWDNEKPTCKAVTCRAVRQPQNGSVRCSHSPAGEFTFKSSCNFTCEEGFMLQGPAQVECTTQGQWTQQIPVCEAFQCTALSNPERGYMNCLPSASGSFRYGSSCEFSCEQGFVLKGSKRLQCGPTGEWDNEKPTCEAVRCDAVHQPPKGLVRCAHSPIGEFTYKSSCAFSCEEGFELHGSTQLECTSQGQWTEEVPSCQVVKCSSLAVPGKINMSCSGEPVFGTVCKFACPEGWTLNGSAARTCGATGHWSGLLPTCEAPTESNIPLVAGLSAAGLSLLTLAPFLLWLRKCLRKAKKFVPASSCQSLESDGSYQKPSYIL

With `CCCCCCCCCCCC(=O)N(C)CC(=O)O`, the outcome was “inactive” in [1]; “inactive” in [2]; “inactive” in assay [3]; “inactive” in [4]; “inactive” in assay [5]; “inactive” with CD40, CD40 (gene 958) [6]. Moreover, the result in assay [7], in [8], in [9], in [10], in [11] and in [12] was inactive. Further, the outcome was “inactive” in [13]; “inactive” in [14]; “inactive” with CD38, CD38 (gene 952); “inactive” with CD40, CD40 (gene 958) [15]; “inactive” in the assay with CD69, CD69 (gene 969). In addition, the AC50 (as a rule, the midpoint of the concentration-response curve, whichever way the signal moves) is 5.24 µM (active) in assay [10] and 5.86 µM (active) in assay [11].

On to `O=C(Cl)c1c(Cl)c(Cl)c(C(=O)Cl)c(Cl)c1Cl`, for which the outcome in assay [1] is “inactive”; in assay [2], “inactive”; in assay [3] it was “inactive”; in assay [4], “inactive”; with CD40, CD40 (gene 958) [6] it was “inactive”; in assay [8] it was “inactive”. Moreover, the result in assay [9], in [10], in assay [11], in assay [12], in [13] and in assay [14] was inactive. The outcome was “inactive” with CD38, CD38 (gene 952); “inactive” in the assay with CD40, CD40 (gene 958) [15]; “inactive” with CD69, CD69 (gene 969).

As to `COc1ccc(C(=O)c2ccccc2)c(O)c1`, the outcome in [1] is “inactive”; in assay [2] it was “inactive”; in assay [3], “inactive”; with CD40, CD40 (gene 958) [6] it was “inactive”; in [7] it was “inactive”; in [8] it was “inactive”. Besides, the result in [9], in assay [16], in assay [11], in assay [12], in assay [13] and in [14] was inactive. Moreover, the outcome with CD38, CD38 (gene 952) was “inactive”; with CD40, CD40 (gene 958) [15], “inactive”; with CD69, CD69 (gene 969), “inactive”. For the same molecule, the concentration at half-maximal activity (AC50) is 20 µM (active) in assay [4] and 4.59 µM (active) in assay [10].
